Laboratory results as given in PubChem BioAssay (Tox21).
Records with an inconclusive call do not appear. Entries that show only a call come without a potency. Activity calls are given as the source filed them. Unless noted, the call rests on the fitted dose curve; in most records, active means well fitted curve in the direction sought with a large enough effect in the repeat runs; inconclusive means weak or mixed curves; inactive means no such curve, though single readings can be large; an effect the other way counts as inactive or inconclusive.

Legend:
[1] = qHTS assay to identify aromatase inhibitors - cell viability counter screen (AID 743084);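 further: cells stimulated with testosterone during compound exposure; nearly all actives have a fitted effect of over 55% in size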
[2] = target: Aryl hydrocarbon receptor (Homo sapiens) (UniProt P35869); assay: qHTS assay to identify small molecule that activate the aryl hydrocarbon receptor (AhR) signaling pathway (AID 743085); further: nearly all actives have a fitted effect of over 15% in size; further: potency means the concentration at half of the fitted maximal effect;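 on activation: HG2L7.5c1 human HepG2 liver cells with stably integrated DRE-driven firefly reporter; series mostly up to about 70 µM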
Procedure, shortened: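 Steps: seed HepG2-AhR-luc cells; allow 5 h at 37C; pin-transfer test compound or vehicle; incubate 24 h at 37C; add viability dye (30 min, 37C) and read fluorescence; add luciferase substrate (30 min, RT) and read luminescence.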

[3] = qHTS assay to identify small molecule that activate the aryl hydrocarbon receptor (AhR) signaling pathway - cell viability counter screen (AID 743086);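 further: HepG2 liver cells carrying the AhR DRE luciferase reporter; series mostly up to about 70 µM; nearly all actives have a fitted effect of over 45% in size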
Procedure, shortened: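 HepG2-AhR-luc (HG2L7.5c1) cells, 4000/well, were preincubated 5 h at 37C, exposed to compound in qHTS format for 24 hr at 37C, then given CellTiter-Fluor for 30 min; viability was read as fluorescence in the reporter wells.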

[4] = target: Peroxisome proliferator-activated receptor gamma (Homo sapiens) (UniProt P37231); assay: qHTS assay to identify small molecule antagonists of the peroxisome proliferator-activated receptor gamma (PPARg) signaling pathway (AID 743191; calls by dose curve; further: series mostly up to about 63 µM; nearly all actives have a fitted effect of over 30% in size)
Procedure, shortened: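 GeneBLAzer PPARg UAS-bla HEK293H cells carrying a UAS-driven beta-lactamase reporter were plated at 3000 cells/well, preincubated 5 h at 37C, then given compound for 17 h at 37C; LiveBLAzer B/G FRET substrate was read after 1 h at room temperature.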

[5] = qHTS assay to identify small molecule antagonists of the peroxisome proliferator-activated receptor gamma (PPARg) signaling pathway - cell viability counter screen (AID 743194); settings: Potency: co-treated with 50 nM rosiglitazone; further: nearly all actives have a fitted effect of over 55% in size
Procedure, shortened: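 PPARg-UAS-bla HEK293H cells were plated, rested 5 h at 37 C, then treated with compounds plus rosiglitazone (50 nM final) for 17 h at 37 C; viability was then read by CellTiter-Glo luminescence after 30 min at room temperature.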

[6] = qHTS assay for small molecule agonists of the antioxidant response element (ARE) signaling pathway - cell viability counter screen (AID 743203; calls by dose curve; further: nearly all actives have a fitted effect of over 55% in size)
Procedure, shortened: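 Following 16 hrs of compound treatment at 37C, HepG2 cells with an ARE-controlled beta-lactamase gene were lysed with CellTiter-Glo. Luminescence was read after 30 min at room temperature.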

[7] = qHTS assay for small molecule activators of the heat shock response signaling pathway - cell viability counter screen (AID 743209); further: nearly all actives have a fitted effect of over 50% in size
Procedure, shortened: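 Readout: CellTiter-Glo luminescence, 30 min at room temperature. System: HSE-bla HeLa cells, 1500/well, plated overnight. Treatment: compounds in DMSO, 5 h at 37 C.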

[8] = qHTS assay for small molecule activators of the heat shock response signaling pathway (AID 743210; active means well fitted activation curve with a large enough effect in the signal ratio in the repeat runs, with a control signal flat, not every such curve was filed as active; the % refers to the signal ratio; further: series mostly up to about 63 µM)
Procedure, shortened: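 HSE-bla HeLa cells (beta-lactamase reporter under heat shock response elements) were exposed to compounds for 5 h at 37 C, then loaded with LiveBLAzer B/G FRET substrate for 2.5 h at room temperature before fluorescence reading.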

[9] = qHTS assay to identify small molecule agonists of the peroxisome proliferator-activated receptor delta (PPARd) signaling pathway - cell viability counter screen (AID 743211); further: nearly all actives have a fitted effect of over 55% in size
Procedure, shortened: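 Viability of GeneBLAzer PPARd UAS-bla HEK293H cells was assessed after 17 h compound incubation at 37C, using CellTiter-Glo reagent added after the reporter read and luminescence recorded 30 min later.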

[10] = qHTS assay to identify small molecule antagonists of the peroxisome proliferator-activated receptor delta (PPARd) signaling pathway - cell viability counter screen (AID 743213); further: nearly all actives have a fitted effect of over 50% in size
Procedure, shortened: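 Viability counter-screen, qHTS format: PPARd-bla HEK293H, L165041 300 nM final, 17 h compound exposure at 37 C, CellTiter-Glo luminescence after 30 min RT.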

[11] = qHTS assay to identify small molecule agonists of the farnesoid-X-receptor (FXR) signaling pathway - cell viability counter screen (AID 743218); further: nearly all actives have a fitted effect of over 45% in size
Procedure, shortened: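 Parallel cytotoxicity test: compound-treated (16 h, 37 C) HEK 293T FXR-bla reporter cells were lysed with CellTiter-Glo and luminescence recorded.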

[12] = qHTS assay to identify small molecule antagonists of the farnesoid-X-receptor (FXR) signaling pathway - cell viability counter screen (AID 743221; active means well fitted cell-killing curve with a large enough effect in the repeat runs, not every such curve was filed as active; further: nearly all actives have a fitted effect of over 50% in size)
Procedure, shortened: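 Quantitative HTS of the Tox21 10K library run in parallel with the beta-lactamase reporter read. HEK 293T cells carrying a UAS-driven bla reporter got compound and 50 uM CDCA (final) for 16 h; ATP-based luminescence followed.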

[13] = target: Vitamin D3 receptor (Homo sapiens) (UniProt P11473); assay: qHTS assay to identify small molecule agonists of the vitamin D receptor (VDR) signaling pathway (AID 743222; calls by dose curve)
Procedure, shortened: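 In VDR-bla cells, compound-induced beta-lactamase expression is quantified by FRET substrate fluorescence. Treatment lasts 16 h at 37C; substrate develops 2 h at room temperature.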

[14] = target: Vitamin D3 receptor (Homo sapiens) (UniProt P11473); assay: qHTS assay to identify small molecule antagonists of the vitamin D receptor (VDR) signaling pathway (AID 743223; active means well fitted inhibition curve with a large enough effect in the signal ratio in the repeat runs, not every such curve was filed as active; the % refers to the signal ratio)
Procedure, shortened: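 Fluorescence from LiveBLAzer B/G FRET substrate, read after 2 h at room temperature, reflects beta-lactamase reporter activity in VDR-bla cells treated 16 h at 37C with compounds and agonist 1alpha,25-dihydroxyvitamin D3 (3 nM final).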

[15] = qHTS assay for small molecule agonists of the antioxidant response element (ARE) signaling pathway (AID 743202; active means well fitted activation curve with a large enough effect in the signal ratio in the repeat runs, not every such curve was filed as active; the % refers to the signal ratio; further: potency means the concentration at half of the fitted maximal effect)
Procedure, shortened: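 Read-out: LiveBLAzer B/G FRET substrate fluorescence after 2 h at room temperature, following 16 h compound treatment at 37 C of HepG2 cells carrying an ARE-driven beta-lactamase reporter.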

[16] = target: Peroxisome proliferator-activated receptor delta (Homo sapiens) (UniProt Q03181); assay: qHTS assay to identify small molecule agonists of the peroxisome proliferator-activated receptor delta (PPARd) signaling pathway (AID 743212; calls by dose curve)
Procedure, shortened: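 GeneBLAzer PPARd UAS-bla HEK293H cells (beta-lactamase reporter under UAS control), plated and rested 5 h at 37 C, then exposed to compounds in DMSO at 37 C; LiveBLAzer B/G FRET substrate added, 2 h room temperature, fluorescence read.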

[17] = target: Peroxisome proliferator-activated receptor delta (Homo sapiens) (UniProt Q03181); assay: qHTS assay to identify small molecule antagonists of the peroxisome proliferator-activated receptor delta (PPARd) signaling pathway (AID 743215; active means well fitted inhibition curve with a large enough effect in the signal ratio in the repeat runs, not every such curve was filed as active; the % refers to the signal ratio;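 further: cells stimulated with agonist L165041 at 300 nM final during compound exposure; series mostly up to about 62 µM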)
Procedure, shortened: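 HEK293H UAS-bla, PPARd; agonist L165041 300 nM final with cpd in DMSO; 37 C 17 h; FRET substrate, RT 2 h; fluorescence intensity.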

[18] = target: Bile acid receptor (Homo sapiens) (UniProt Q96RI1); assay: qHTS assay to identify small molecule antagonists of the farnesoid-X-receptor (FXR) signaling pathway (AID 743217; active means well fitted inhibition curve with a large enough effect in the signal ratio in the repeat runs, not every such curve was filed as active; the % refers to the signal ratio)
Procedure, shortened: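 GeneBLAzer FXR-UAS-bla HEK 293T, CDCA-stimulated (50 uM final). Compound treatment 16 h, 37 °C. Detection: beta-lactamase cleavage of B/G FRET substrate, fluorescence.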

[19] = target: Bile acid receptor (Homo sapiens) (UniProt Q96RI1); assay: qHTS assay to identify small molecule agonists of the farnesoid-X-receptor (FXR) signaling pathway (AID 743220; active means well fitted activation curve with a large enough effect in the signal ratio in the repeat runs, not every such curve was filed as active; the % refers to the signal ratio)
Procedure, shortened: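 Beta-lactamase reporter under UAS control in GeneBLAzer FXR HEK 293T cells (5000/well) measured with LiveBLAzer FRET substrate after 2 h at room temperature. Compound exposure lasted 16 h at 37C.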

Sequence of Aryl hydrocarbon receptor (Homo sapiens) (P35869 whole entry, looked up): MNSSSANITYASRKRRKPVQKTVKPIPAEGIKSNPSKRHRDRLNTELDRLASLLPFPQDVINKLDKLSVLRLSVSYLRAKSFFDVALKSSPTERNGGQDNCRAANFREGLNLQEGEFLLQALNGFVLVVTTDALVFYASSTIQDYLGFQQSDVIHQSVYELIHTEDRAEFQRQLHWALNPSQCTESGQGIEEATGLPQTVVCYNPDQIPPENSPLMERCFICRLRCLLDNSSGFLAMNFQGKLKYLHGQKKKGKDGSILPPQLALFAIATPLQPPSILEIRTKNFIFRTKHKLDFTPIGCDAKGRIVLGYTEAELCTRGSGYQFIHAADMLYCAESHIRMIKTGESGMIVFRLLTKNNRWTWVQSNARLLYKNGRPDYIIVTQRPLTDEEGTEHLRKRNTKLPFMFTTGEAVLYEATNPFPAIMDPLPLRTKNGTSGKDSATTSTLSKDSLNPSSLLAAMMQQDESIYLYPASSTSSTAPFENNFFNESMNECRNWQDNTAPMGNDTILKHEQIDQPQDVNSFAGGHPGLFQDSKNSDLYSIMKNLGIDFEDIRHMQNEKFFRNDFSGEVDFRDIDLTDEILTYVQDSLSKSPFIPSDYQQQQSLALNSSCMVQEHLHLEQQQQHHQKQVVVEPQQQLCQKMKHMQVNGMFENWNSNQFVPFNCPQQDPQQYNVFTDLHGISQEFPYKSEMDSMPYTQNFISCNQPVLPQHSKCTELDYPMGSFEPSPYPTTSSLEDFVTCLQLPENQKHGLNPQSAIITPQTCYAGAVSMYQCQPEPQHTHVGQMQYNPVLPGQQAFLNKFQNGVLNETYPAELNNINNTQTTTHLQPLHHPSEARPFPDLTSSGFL
Sequence of Peroxisome proliferator-activated receptor delta (Homo sapiens) (Q03181 whole entry, looked up): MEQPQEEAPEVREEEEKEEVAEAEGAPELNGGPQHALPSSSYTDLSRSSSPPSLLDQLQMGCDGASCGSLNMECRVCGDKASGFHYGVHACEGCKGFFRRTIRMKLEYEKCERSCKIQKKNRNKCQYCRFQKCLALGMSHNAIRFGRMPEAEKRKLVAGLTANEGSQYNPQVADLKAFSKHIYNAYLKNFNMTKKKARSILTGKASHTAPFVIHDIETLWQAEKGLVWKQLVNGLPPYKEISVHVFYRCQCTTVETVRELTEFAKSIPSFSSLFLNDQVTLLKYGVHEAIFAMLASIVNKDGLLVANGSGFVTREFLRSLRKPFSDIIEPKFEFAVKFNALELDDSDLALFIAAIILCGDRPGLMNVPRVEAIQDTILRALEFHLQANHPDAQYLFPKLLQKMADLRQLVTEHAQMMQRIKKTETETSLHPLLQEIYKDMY
Sequence of Bile acid receptor (Homo sapiens) (Q96RI1 whole entry, looked up): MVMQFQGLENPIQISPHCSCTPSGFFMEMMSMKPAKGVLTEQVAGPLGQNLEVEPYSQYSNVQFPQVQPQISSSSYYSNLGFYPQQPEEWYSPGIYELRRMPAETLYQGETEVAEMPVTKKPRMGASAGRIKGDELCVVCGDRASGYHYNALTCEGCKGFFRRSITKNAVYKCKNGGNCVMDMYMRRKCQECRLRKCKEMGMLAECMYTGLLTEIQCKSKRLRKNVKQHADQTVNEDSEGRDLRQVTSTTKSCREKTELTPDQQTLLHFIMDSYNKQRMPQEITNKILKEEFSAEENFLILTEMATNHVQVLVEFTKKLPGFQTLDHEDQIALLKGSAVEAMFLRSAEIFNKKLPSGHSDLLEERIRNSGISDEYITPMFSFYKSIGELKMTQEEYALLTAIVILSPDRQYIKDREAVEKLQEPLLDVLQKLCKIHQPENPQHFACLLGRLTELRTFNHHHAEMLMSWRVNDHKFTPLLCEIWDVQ
Sequence of Peroxisome proliferator-activated receptor gamma (Homo sapiens) (P37231 whole entry, looked up): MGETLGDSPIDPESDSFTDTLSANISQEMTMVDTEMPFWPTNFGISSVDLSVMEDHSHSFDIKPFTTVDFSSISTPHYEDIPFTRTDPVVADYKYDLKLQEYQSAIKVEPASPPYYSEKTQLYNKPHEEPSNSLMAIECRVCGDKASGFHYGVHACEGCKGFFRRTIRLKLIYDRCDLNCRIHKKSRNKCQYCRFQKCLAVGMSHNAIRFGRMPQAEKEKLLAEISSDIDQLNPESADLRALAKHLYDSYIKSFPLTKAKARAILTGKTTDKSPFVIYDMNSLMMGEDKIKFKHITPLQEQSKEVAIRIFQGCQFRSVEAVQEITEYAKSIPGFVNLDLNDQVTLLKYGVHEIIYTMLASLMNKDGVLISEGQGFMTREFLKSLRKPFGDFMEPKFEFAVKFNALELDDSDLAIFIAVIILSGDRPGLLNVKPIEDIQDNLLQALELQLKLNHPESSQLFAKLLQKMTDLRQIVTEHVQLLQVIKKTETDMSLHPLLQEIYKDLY
Sequence of Vitamin D3 receptor (Homo sapiens) (P11473 whole entry, looked up): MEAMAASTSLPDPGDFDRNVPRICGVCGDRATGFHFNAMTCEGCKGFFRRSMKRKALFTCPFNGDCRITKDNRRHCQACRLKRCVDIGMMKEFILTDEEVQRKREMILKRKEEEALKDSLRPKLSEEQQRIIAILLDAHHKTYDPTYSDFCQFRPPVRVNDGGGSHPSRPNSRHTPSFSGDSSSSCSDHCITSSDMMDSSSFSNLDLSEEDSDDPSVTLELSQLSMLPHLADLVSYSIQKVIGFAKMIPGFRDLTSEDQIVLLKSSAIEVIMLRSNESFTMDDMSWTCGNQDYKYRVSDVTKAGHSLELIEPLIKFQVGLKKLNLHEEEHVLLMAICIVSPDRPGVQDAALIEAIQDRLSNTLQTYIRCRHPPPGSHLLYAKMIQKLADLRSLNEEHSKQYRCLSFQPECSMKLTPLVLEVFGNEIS

Row | Structure (SMILES) | Potency [1] | Potency [2] | outcome [3] | Potency [4] | Potency [5] | Potency [6] | Potency [7] | outcome [8] | Potency [9] | outcome [10] | Potency [11] | outcome [12] | outcome [13] | outcome [14] | Potency [15] | outcome [16] | outcome [17] | Potency [18] | outcome [19]
1 | COc1cc2c(cc1OC)[C@@]13CCN4CC5=CCO[C@H]6CC(=O)N2[C@H]1[C@H]6[C@H]5C[C@H]43 | inactive | inactive | inactive | inactive | inactive | inactive | inactive | inactive | inactive | inactive | inactive | inactive | inactive | inactive | – | – | – | – | –
2 | NC(=O)O | inactive | inactive | inactive | – | inactive | inactive | inactive | inactive | inactive | inactive | inactive | inactive | inactive | inactive | inactive | inactive | inactive | – | –
3 | Cc1nc(N)nc(N)n1 | inactive | inactive | inactive | – | inactive | inactive | inactive | inactive | inactive | – | inactive | inactive | inactive | inactive | – | inactive | inactive | – | –
4 | CCCCCCBr | inactive | inactive | inactive | – | inactive | inactive | inactive | inactive | inactive | – | – | – | inactive | inactive | inactive | – | – | – | –
5 | O=C(O)C(Br)CBr (configuration not stated) | inactive | inactive | inactive | – | inactive | inactive | inactive | inactive | inactive | inactive | inactive | inactive | – | – | 27.8 µM (active) | – | inactive | – | –
6 | C[C@]12CC[C@H]3[C@@H](CC=C4C[C@@H](O)CC[C@@]43C)[C@@H]1CC[C@@H]2O | inactive | inactive | inactive | – | inactive | inactive | inactive | – | inactive | inactive | inactive | inactive | inactive | inactive | inactive | – | – | – | –
7 | CN/C(=N\[N+](=O)[O-])NCC1CCOC1 (configuration not stated) | inactive | inactive | inactive | – | inactive | inactive | inactive | inactive | inactive | inactive | inactive | inactive | inactive | inactive | inactive | – | – | inactive | inactive
8 | CC(C)CC(N(C)C)C1(c2ccc(Cl)cc2)CCC1 (configuration not stated) | inactive | inactive | inactive | – | inactive | inactive | inactive | – | inactive | inactive | inactive | – | inactive | inactive | inactive | – | inactive | inactive | inactive
9 | O=NN1CCN(N=O)CC1 | inactive | inactive | inactive | – | inactive | inactive | inactive | inactive | inactive | inactive | inactive | inactive | inactive | inactive | inactive | – | – | inactive | inactive
10 | CCCSP(=S)(OCC)Oc1ccc(Cl)cc1Cl (configuration not stated) | inactive | 54.5 µM (active) | inactive | inactive | inactive | inactive | inactive | inactive | – | inactive | inactive | – | inactive | inactive | – | inactive | inactive | – | –
11 | CC1CN1P(=O)(N1CC1C)N1CC1C (configuration not stated) | inactive | inactive | inactive | inactive | inactive | inactive | inactive | inactive | inactive | inactive | inactive | inactive | inactive | inactive | – | – | – | – | –
12 | O=C(Nc1ccccc1)c1ccccc1I | inactive | 48.6 µM (active) | inactive | – | inactive | inactive | inactive | inactive | inactive | – | inactive | – | – | – | 21.7 µM (active) | – | – | – | –
13 | O=C(Oc1ccc(Br)cc1)N1CCN2CCC1CC2 | inactive | inactive | inactive | inactive | inactive | inactive | inactive | inactive | inactive | inactive | inactive | inactive | inactive | inactive | – | inactive | inactive | – | –
14 | CCS(=O)(=O)CCSP(=O)(OC)OC | inactive | inactive | inactive | – | inactive | inactive | inactive | inactive | – | inactive | inactive | inactive | inactive | – | 8.63 µM (active) | inactive | inactive | – | –
15 | COC(C)(C)C | inactive | inactive | inactive | – | inactive | inactive | inactive | inactive | inactive | – | inactive | inactive | inactive | inactive | inactive | inactive | – | – | –
16 | CCCSC(=O)Cl | inactive | inactive | inactive | – | inactive | inactive | inactive | inactive | inactive | – | inactive | inactive | inactive | inactive | inactive | inactive | inactive | inactive | inactive
17 | COc1ncc(F)c2nc(S(=O)(=O)Nc3c(F)cccc3F)nn12 | inactive | inactive | inactive | – | inactive | inactive | inactive | inactive | inactive | inactive | inactive | – | – | – | inactive | inactive | inactive | – | –
18 | N#CCBr | inactive | inactive | inactive | – | inactive | inactive | inactive | inactive | inactive | inactive | inactive | inactive | inactive | inactive | inactive | – | – | inactive | inactive
19 | CC1(C)COP(Oc2ccccc2)OC1 | inactive | inactive | inactive | – | inactive | inactive | inactive | inactive | inactive | inactive | inactive | inactive | inactive | inactive | – | – | inactive | inactive | inactive
